Source: PubChem (National Center for Advancing Translational Sciences (NCATS))
Gal4-VP16 FLuc: Gal4-VP16 reporter inhibition counter-screen; Drosophila S2 Gal4-VP16 UAS-luciferase, luminescence, 20 h; Potency, µM (doses to about 53.6 µM), usual class: inhibitors; hit rate 3.5% among 310,000;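 note: Gal4-VP16 expression switched on by copper sulfate through the metallothionein promoter; nearly all actives have a fitted effect of over 50% in size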
RORgamma inh: inhibitors of mouse ROR gamma transcriptional activity; Drosophila S2 Gal4-RORgamma UAS-luciferase reporter, 20 h; Potency, µM (doses to about 53.6 µM), most hits filed as inhibitors; hit rate 5.4% among 310,000; AID 2551; note: nearly all actives have a fitted effect of over 60% in size
Target sequence (P51450 whole entry, looked up, the tested form may be a part): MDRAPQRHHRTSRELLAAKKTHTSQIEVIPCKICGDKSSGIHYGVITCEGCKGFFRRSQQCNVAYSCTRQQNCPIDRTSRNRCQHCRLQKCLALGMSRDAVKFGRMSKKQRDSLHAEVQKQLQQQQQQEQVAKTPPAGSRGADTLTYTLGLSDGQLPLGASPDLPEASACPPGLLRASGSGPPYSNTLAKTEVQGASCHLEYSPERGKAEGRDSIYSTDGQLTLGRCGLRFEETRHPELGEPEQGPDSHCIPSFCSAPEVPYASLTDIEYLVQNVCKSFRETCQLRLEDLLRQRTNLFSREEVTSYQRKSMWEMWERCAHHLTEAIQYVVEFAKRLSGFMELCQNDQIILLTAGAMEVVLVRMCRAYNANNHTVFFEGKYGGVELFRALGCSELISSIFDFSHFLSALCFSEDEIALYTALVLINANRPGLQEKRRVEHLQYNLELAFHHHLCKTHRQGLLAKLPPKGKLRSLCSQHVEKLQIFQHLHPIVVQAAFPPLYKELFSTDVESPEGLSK
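Luciferase reporter read in Schneider cells carrying Gal4-RORγ (mouse) and UAS-Photinus luciferase; cells given compound 1 h before 700 uM copper sulfate induction, then incubated 20 h at ambient temperature.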
KB-3-1 cytotox: KB-3-1 parental cell cytotoxicity; AID 1347075; KB-3-1 viability, CellTiter-Glo ATP luminescence, 72 h; Potency, µM (highest dose often 46.1 µM), hits mostly cytotoxic; hit rate 1.4% among 400,000; note: nearly all actives have a fitted effect of over 60% in size
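Screening of KB-3-1 cells (DMEM, 10% FBS, phenol-red free) ran from lowest to highest compound concentration; after 72 h at 37 °C viability was read luminescently and curves fitted.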
MCF10A rerep: inducers of DNA re-replication in MCF 10A breast cells | MCF 10A DNA re-replication, Hoechst nuclear intensity, 48 h | Potency, µM (titrated, usually from 46.1 µM), most hits filed as activators | hit rate 2.9% among 350,000; note: nearly all actives have a fitted effect of over 50% in size
SW480 rereplic: induces DNA re-replication in SW480 colon adenocarcinoma cells; SW480 DNA re-replication, Hoechst DNA content imaging, 48 h; Potency, µM (highest dose often 46.1 µM), actives largely listed as activators; hit rate 1.8% among 340,000; note: nearly all actives have a fitted effect of over 55% in size
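Hoechst fluorescence of nuclei (405 nm excitation, 500-530 nm emission) measured by plate-scanning imager after 48 hr compound exposure at 37 C; re-replication scored as increased number of nuclei with elevated intensity.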
KB-V1 cytotox: KB-V1 MDR subline cytotoxicity; KB-V1 MDR cells viability, CellTiter-Glo, 72 h; Potency, µM (titrated, usually from 46.1 µM), hits mostly cytotoxic; hit rate 3.4% among 400,000; note: nearly all actives have a fitted effect of over 60% in size
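KB-V1, DMEM (no phenol red) + 10% FBS; cpd pin-transferred, titration series; 72 h, 37 degrees C; CellTiter-Glo, luminescence. Data normalized, curve-fit.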
A number is an active result; i = inactive; ? = inconclusive; nt = no result given; [ ] = dose if it differs, or a comment. Only some compounds are listed: those with a hit (about 10% of all), similar ones and a draw of the others. Calls come from the whole dose curve; as a rule, active = well fitted curve in the direction sought with a large enough effect; inconclusive = small, poorly fitted or top-dose-only effect, or another doubt; inactive = no such curve, though single readings can be large; an effect the other way counts as inactive or inconclusive.

SMILES	Gal4-VP16 FLuc	RORgamma inh	KB-3-1 cytotox	MCF10A rerep	SW480 rereplic	KB-V1 cytotox
CCc1ccc(-c2cc(C)no2)cc1S(=O)(=O)N1CCN(c2cccc(Cl)c2)CC1	nt	nt	3.7µM	nt	nt	?
Cn1c(=O)c2c(nc(N/N=C/c3ccncc3)n2Cc2ccccc2)n(C)c1=O	i	i	i	i	i	i
CN(Cc1ccco1)c1cc(-c2ccoc2)ncn1	i	i	nt	nt	nt	nt
N#Cc1ccccc1NC(=S)NC(=O)c1cccnc1	nt	nt	i	i	i	i
CC1CCN(C(=O)CN2c3ccc(Br)cc3-c3ccccc3S2(=O)=O)CC1	nt	nt	i	nt	nt	i
Cc1c(Cl)cccc1NC(=S)N1CCCCCC1	?	14µM	i	i	i	i
Cn1c(=O)c2nc(NCc3ccccc3)cnc2n(C)c1=O	i	i	i	i	i	18.4µM
CC1=C(C(=O)Nc2ccc(CC(=O)NCc3ccccc3C)cc2)SCCO1	i	i	?	?	i	i
COc1ccc(C2CC(c3cccs3)n3nc(N)nc3N2)cc1 (centres undefined)	i	?	i	?	?	i
COc1cccc(C(=O)Nc2ccc(Cl)c(-c3nc4ccccc4[nH]3)c2)c1	nt	nt	?	nt	nt	i
Cc1cc2nc(-c3cccnc3SCC(=O)NCc3ccco3)[nH]c2cc1C	12.6µM	11.2µM	i	i	i	i
Cc1ccc2oc(=O)c(S(=O)(=O)c3ccc(F)cc3)cc2c1	nt	nt	i	nt	nt	i
O=C1c2ccc([N+](=O)[O-])cc2C(=O)N1Cc1cccnc1	i	1.26µM	i	i	i	?
O=C(CCSc1ccccn1)c1ccccc1	?	20µM	i	?	?	i
COC(=O)c1sc(N/N=C/c2ccc(C(C)C)cc2)nc1C	?	?	i	14.6µM	?	i
COc1ccccc1NC(=S)NC(=O)c1ccc(Cn2cc(Br)cn2)cc1	?	7.9µM	i	?	i	i
O=c1cc(CN(Cc2ccccc2)Cc2ccccc2)c2c(ccc3ccccc32)o1	nt	nt	i	nt	nt	i
COc1ccccc1CN1CCCC2(CCN(S(C)(=O)=O)CC2)C1	i	i	nt	nt	nt	nt
Cc1cc(C)c(NC(=O)CSCc2c(C)noc2C)c(C)c1	nt	nt	i	i	i	23µM
O=C(NNC(=O)c1ccccc1O)c1ccc(Br)cc1	20µM	11µM	i	i	2.9µM	i
Cc1cc(C2(c3cc(C)c(O)cc3C)OS(=O)(=O)c3ccccc32)c(C)cc1O	i	i	nt	nt	nt	nt
COc1ccc(NS(=O)(=O)c2ccc3ccccc3c2)c2ncccc12	1.12µM	0.708µM	?	?	14.6µM	i
COc1ccc(Cn2c(=O)c3[nH]cnc3n(-c3ccccc3C)c2=O)cc1	i	i	16µM	16µM	16µM	?
COc1ccc(-c2csc(N3N=C(C)C(C)C3=O)n2)cc1 (centres undefined)	?	8.9µM	i	i	i	?
CCc1nnc(NC(=O)CSc2nnc(-c3ccccc3NC(=O)c3ccccc3)o2)s1	3.5µM	2.2µM	i	?	?	?
SMILES	Gal4-VP16 FLuc	RORgamma inh	KB-3-1 cytotox	MCF10A rerep	SW480 rereplic	KB-V1 cytotox
CC(=O)c1sc(N/N=C/c2cccc(O)c2)nc1C	i	i	i	i	i	i
c1cc2c3c(c1)c1c(n3CCNC2)CCCC1	i	i	nt	nt	nt	nt
CC(=O)c1ccc(Nc2c3ccccc3cc3occc23)cc1	i	i	nt	nt	nt	nt
CCOc1ccc(C2=CC(c3cccc(Br)c3)n3c(nc4ccccc43)N2)cc1Cl (centres undefined)	nt	nt	i	nt	nt	?
COc1ccc(CCNC(=O)CN(c2cc(OC)ccc2OC)S(=O)(=O)c2ccccc2)cc1	i	i	i	i	i	23.1µM
Cc1ccc([N+](=O)[O-])cc1NC(=S)NCCc1ccccc1	?	13µM	i	i	i	?
COc1ccccc1/C=N/Nc1nncc2ccccc12	4µM	2µM	i	i	i	i
O=C(Cc1n[nH]c(=O)[nH]c1=O)N/N=C/c1c(O)ccc2ccccc12	i	i	i	i	i	i
CCNS(=O)(=O)c1ccc(OC)c(C)c1	i	i	i	i	i	i
Cc1cccc(N2CCN(C(=O)c3cc(S(=O)(=O)N4CCCC4)cn3C)CC2)c1C	i	i	i	8.2µM	15µM	i
CCOC(=O)C(NC(=O)c1ccccc1)(OCc1ccc(F)cc1)C(F)(F)F (centres undefined)	i	i	i	i	i	i
Cc1cccn2c(=O)c(C(=O)NCCc3ccccc3)cnc12	nt	nt	i	nt	nt	i
CCSc1ccc(-c2nn(-c3ccccc3)cc2/C=C(/C#N)C(=O)NC)cc1	i	i	i	?	?	i
Cc1ccc2c(c1)c1ccc3c(c1n2C)C(=O)C=CC3=O	11.2µM	11.2µM	16.4µM	?	?	i
COc1ccc(-c2nnn(CC(=O)N(CC(=O)NC3CCCC3)Cc3cccs3)n2)cc1OC	i	i	i	i	i	12µM
COc1ccc(/C=C/C(=O)NC(=S)Nc2ccc(Br)cn2)cc1	i	?	i	i	?	i
COc1ccc(S(=O)(=O)N2CCC(NC(=O)OCc3c(Cl)cccc3Cl)CC2)cc1	i	i	i	?	i	8.2µM
Cc1cc(-c2ccc(C(C)C)c(S(=O)(=O)N3CCC(C)CC3)c2)on1	i	i	21µM	i	i	i
CN(C)c1ccc(CC(=O)N2CCCC(c3cc(C(=O)Nc4ccc5c(c4)OCO5)no3)C2)cc1 (centres undefined)	nt	nt	i	nt	nt	i
O=[N+]([O-])c1ccccc1/C=N/n1c(C2CCCCC2)n[nH]c1=S	35.5µM	?	i	?	i	i
Cc1cc(C)c(C)c(S(=O)(=O)N2CCN(CC(=O)c3c(N)n(Cc4ccccc4)c(=O)n(C)c3=O)CC2)c1C	?	i	?	13µM	?	14.6µM
Cc1ccc(NS(=O)(=O)c2ccc(Cl)c(NC(=S)NC(=O)C3CCCCC3)c2)cc1Cl	?	?	i	8.2µM	i	i
COCc1cc(C)n(CC(=O)NC(C)c2ccccc2)c(=O)c1C#N (centres undefined)	i	i	i	i	i	i
Cc1nn(-c2ccccc2)c2c1CC(=O)Nc1ccccc1-2	nt	nt	0.651µM	1.3µM	1.46µM	1.64µM
CCOC(=O)CNc1nc(C(C)(C)C)nc2c1nnn2Cc1ccccc1Cl	i	i	?	?	i	5.8µM
O=C(NCCc1ccc(Cl)cc1)c1ccc(CSCc2cccc(Cl)c2)o1	nt	nt	i	nt	nt	i
COc1ccc(C2C3=C(CC(C)(C)CC3=O)Oc3ncn(Cc4ccccc4)c(=N)c32)cc1 (centres undefined)	i	i	i	16.4µM	?	3.26µM
